Source: PubChem BioAssay AID1159580 (chemical genetic matrix, 2015)
Where “and” joins values, the source holds several entries; their conditions need not be identical. Equal values may be shown once. Screen size: about 5,500 compounds; about 2,000 (36%) were called active. Another 18% or so got no clear call; they are omitted. No stated cut-off is given here; in the data, active means normalized growth mostly below about 0.91 (no sharp cut-off); inconclusive means no clear call, values can overlap the other calls; inactive means mostly above about 0.92. This is one part of the list.

Assay: chemical genetic growth profiling, strain panel (AID 1159580);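 further: tested at 20 µM; growth read once vehicle control cultures reached saturation at 30 °C; 1 = growth at the plate median or of vehicle wells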
Settings: S. cerevisiae deletion strains, growth OD

Measured: normalized growth

CN1C(C(=O)Nc2ccccn2)=C(O)c2ccccc2S1(=O)=O
inactive: locus YAL013W, strain DEP1, stronger effect = lower value 0.977 and 0.995 | locus YAL021C, strain ccr4, stronger effect = lower value 0.977 | locus YAL026C, strain drs2, stronger effect = lower value 0.964 | locus YAL030W, strain snc1, stronger effect = lower value 0.944 | locus YAL040C, strain CLN3, stronger effect = lower value 1 | locus YBL061C, strain skt5, stronger effect = lower value 0.966 | locus YBR009C, strain hhf1, stronger effect = lower value 0.932 | locus YBR021W, strain FUR4, stronger effect = lower value 0.994 | locus YBR023C, strain chs3, stronger effect = lower value 0.982 | locus YBR171W, strain sec66, stronger effect = lower value 0.922 | locus YBR229C, strain ROT2, stronger effect = lower value 0.965 | locus YBR231C, strain swc5, stronger effect = lower value 0.953 | locus YBR279W, strain paf1, stronger effect = lower value 0.979 | locus YCL011C, strain gbp2, stronger effect = lower value 0.956 | locus YCL016C, strain dcc1, stronger effect = lower value 0.969 | locus YCL029C, strain bik1, stronger effect = lower value 0.955 | locus YCL061C, strain MRC1 (second series), stronger effect = lower value 0.997 | locus YCL069W, strain vba3, stronger effect = lower value 0.961 | locus YCR088W, strain abp1, stronger effect = lower value 0.968 | locus YDL005C, strain med2, stronger effect = lower value 0.964 | locus YDL035C, strain GPR1, stronger effect = lower value 1.01 | locus YDL040C, strain nat1, stronger effect = lower value 0.966 | locus YDL074C, strain BRE1, stronger effect = lower value 0.992 | locus YDL101C, strain DUN1, stronger effect = lower value 0.997 | locus YDL134C, strain PPH21, stronger effect = lower value 0.98 | locus YDL185W, strain tfp1, stronger effect = lower value 0.922 | locus YDL192W, strain arf1, stronger effect = lower value 0.966 | locus YDR001C, strain nth1, stronger effect = lower value 0.956 | locus YDR069C, strain doa4, stronger effect = lower value 0.984 | locus YDR101C, strain arx1, stronger effect = lower value 0.966 | locus YDR137W, strain rgp1, stronger effect = lower value 0.918 | locus YDR150W, strain NUM1, stronger effect = lower value 0.971 | locus YDR159W, strain sac3, stronger effect = lower value 0.966 | locus YDR162C, strain NBP2, stronger effect = lower value 0.991 | locus YDR195W, strain ref2 0.962 | locus YDR297W, strain sur2, stronger effect = lower value 0.945 | locus YDR318W, strain mcm21, stronger effect = lower value 0.944 | locus YDR334W, strain swr1, stronger effect = lower value 0.974 | locus YDR335W, strain msn5, stronger effect = lower value 0.97 | locus YDR363W, strain ESC2, stronger effect = lower value 1.02 | locus YDR388W, stronger effect = lower value 0.953 | locus YDR502C, strain sam2, stronger effect = lower value 0.957 | locus YEL003W, strain gim4, stronger effect = lower value 0.946 | locus YEL037C, strain rad23, stronger effect = lower value 0.976 | locus YEL061C, strain CIN8 (second series), stronger effect = lower value 0.978 | locus YEL061C, strain CIN8, stronger effect = lower value 0.977 | locus YER002W, strain NOP16, stronger effect = lower value 0.979 | locus YER015W, strain faa2, stronger effect = lower value 0.961 | locus YER016W, strain bim1, stronger effect = lower value 0.976 | locus YER110C, stronger effect = lower value 0.97 | locus YER111C, strain swi4, stronger effect = lower value 0.958 | locus YER155C, strain BEM2 (second series), stronger effect = lower value 0.882 | locus YER155C, strain BEM2, stronger effect = lower value 0.962 | locus YER167W, strain BCK2, stronger effect = lower value 0.968 | locus YFR010W, strain ubp6, stronger effect = lower value 0.971 | locus YGL078C, strain dbp3, stronger effect = lower value 0.959 | locus YGL086W, strain mad1, stronger effect = lower value 0.95 | locus YGL167C, strain pmr1, stronger effect = lower value 0.937 | locus YGL173C, strain kem1, stronger effect = lower value 0.957 | locus YGL227W, strain vid30, stronger effect = lower value 0.964 | locus YGL240W, strain doc1, stronger effect = lower value 0.949 | locus YGL248W, strain PDE1, stronger effect = lower value 0.984 | locus YGL253W, strain hxk2, stronger effect = lower value 0.961 | locus YGR078C, strain PAC10, stronger effect = lower value 0.975 | locus YGR135W, strain pre9, stronger effect = lower value 0.958 | locus YGR229C, strain SMI1, stronger effect = lower value 0.98 and 1.02 | locus YGR252W, strain gcn5, stronger effect = lower value 0.99 | locus YHR013C, strain ard1, stronger effect = lower value 0.91 | locus YHR027C, strain rpn1, stronger effect = lower value 0.982 | locus YHR030C, strain SLT2, stronger effect = lower value 0.972 and 0.968 | locus YHR079C, strain IRE1 (second series), stronger effect = lower value 0.96 | locus YHR079C, strain IRE1, stronger effect = lower value 0.947 | locus YHR094C, strain hxt1, stronger effect = lower value 0.956 | locus YHR129C, strain ARP1, stronger effect = lower value 0.97 | locus YHR142W, strain chs7, stronger effect = lower value 0.951 | locus YHR200W, strain rpn10, stronger effect = lower value 0.972 | locus YIL066C, strain RNR3, stronger effect = lower value 0.99 | locus YIL073C, strain SPO22, stronger effect = lower value 0.985 | locus YIL125W, strain kgd1, stronger effect = lower value 0.946 | locus YIR030C, strain dcg1, stronger effect = lower value 0.959 | locus YJL092W, strain hpr5, stronger effect = lower value 0.962 | locus YJL095W, strain BCK1 (second series), stronger effect = lower value 0.951 | locus YJL095W, strain BCK1, stronger effect = lower value 0.971 and 0.957 | locus YJL115W, strain asf1, stronger effect = lower value 0.985 | locus YJL134W, strain LCB3, stronger effect = lower value 0.967 | locus YJL154C, strain vps35, stronger effect = lower value 0.962 | locus YJL164C, strain tpk1, stronger effect = lower value 0.951 | locus YJL168C, strain set2, stronger effect = lower value 0.938 | locus YJL187C, strain SWE1 (second series), stronger effect = lower value 0.999 | locus YJR043C, strain POL32, stronger effect = lower value 0.995 | locus YJR066W, strain TOR1, stronger effect = lower value 0.918 | locus YJR075W, strain HOC1, stronger effect = lower value 0.991 and 1
active: locus YDR392W, strain spt3, stronger effect = lower value 0.539 | locus YJL129C, strain trk1, stronger effect = lower value 0.679 | locus YJL166W, strain qcr8, stronger effect = lower value 0.898
